Reference: PubChem BioAssay
Inconclusive results are not listed. Activity calls are given as the source filed them. Rule as the data show it, unless noted: active = percent of DMSO control GFP below about 86%; inactive = the rest, inconclusive results apart.

Assays:
[1] = rapamycin-like changes in RPL19A-GFP expression – cell-based, S. cerevisiae, multiplex flow cytometry, primary screen (AID 1862);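 also: lower values mimic rapamycin by blocking the RPL19A rise seen in DMSO cells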; conditions: S. cerevisiae RPL19A-GFP strain, flow cytometry fluorescence, 3 h; at 10 µM; stronger effect = lower value
[2] = TOR pathway GLN3 branch reporter MEP2-GFP changes – S. cerevisiae, multiplex flow cytometry, primary screen (AID 1867;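 active = GFP response, as percent of the DMSO control, above the screen-wide mean plus 3 SD, about 139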;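 also: median GFP channel fluorescence of barcode-gated MEP2-GFP cells measured by flow cytometry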); conditions: S. cerevisiae MEP2-GFP strain, 3 h, at 10 µM, stronger effect = higher value, 100% means same as DMSO wells
[3] = TOR pathway RTG branch CIT2 reporter changes – S. cerevisiae, GFP fusion, multiplex flow cytometry, primary screen (AID 1870;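 active = percent response above a set limit, the screen-wide mean plus 3 SD, cut at about 130% in these data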;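 also: barcoded CIT2-GFP strain pooled with four other GFP strains with rapamycin as positive control; median GFP fluorescence per well over plate mean of DMSO wells so 100% = DMSO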); conditions: S. cerevisiae CIT2-GFP expression, 3 h, at 10 µM, stronger effect = higher value
[4] = TOR pathway LAP4-GFP level changes – S. cerevisiae, multiplex flow cytometry, primary screen (AID 1873;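 active = GFP signal, as percent of the solvent control, above the screen mean plus 3 SD, about 149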); conditions: S. cerevisiae LAP4-GFP expression, 3 h, at 10 µM, stronger effect = higher value
[5] = yeast AGP1-GFP level changes, GLN3 branch – cell-based, multiplex flow cytometry, S. cerevisiae, primary screen (AID 1887;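 active = GFP signal above the screen-wide mean plus 3 SD, that is over about 124.5% of the solvent control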;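 also: AGP1-GFP fusion strain of S. cerevisiae within a five-strain barcoded multiplex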); conditions: 3 h, at 10 µM, stronger effect = higher value
[6] = reduced mouse 2C T cell binding to pMHC/ICAM-1 vesicles – MLPCN validation set, flow cytometry, LFA-1/ICAM-1 modulator project, pilot screen (AID 2523;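 active = response below a set limit, under 55% cells CD8-positive and vesicle-bound, and CD8 cells' 90th-percentile brightness under 279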;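 as to vesicle binding response: mean PE anti-B7-1 fluorescence of CD8+ cells relative to row control; 100% = QL9-loaded vesicles with DMSO vehicle in the same plate row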); conditions: 2C mouse CD8+ T cells, at 7 µM, stronger effect = lower value; double positive events: measured here: CD8+/vesicle+ event percentage
[7] = biological target: Integrin beta-1 (Homo sapiens) + Integrin alpha-4 (Homo sapiens) (UniProt P13612+P05556); experiment: alpha4beta1 integrin LIBS antibody binding reduction – U937 cells, HUTS-21 mAb, flow cytometry, validation set, VLA-4 allosteric modulator project, pilot screen (AID 2674;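 active = inhibition above 50%, about 3 SD of the validation set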;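 also: antibody binding induced by the VLA-4 ligand LDV present at three times its Kd; 0% = LDV ligand with antibody and no compound and 100% = antibody without LDV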); conditions: HUTS-21 LIBS mAb binding, at 6.7 µM, stronger effect = higher value, binding induced by LDV ligand
[8] = calorie-restriction mimetic ROS inhibitors, yeast – validation compound set, pilot screen (AID 2706;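 active = superoxide response below 65% of plate, a cut near 3 SD across the whole screen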;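 also: yeast exposed to compound for one week at 30 degrees C before staining; 100% = mean of all compound wells on the same plate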); conditions: S. cerevisiae aging, superoxide DHE fluorescence; at 10 µM, stronger effect = lower value
[9] = biological target: Beta-adrenergic receptor kinase 1 (Homo sapiens) (UniProt P25098); experiment: GRK2 binders displacing RNA aptamer, biochemical, validation, human GRK2, bead flow cytometry (AID 488806;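 active = aptamer binding inhibition above 30%, about 3 SD of noise from non-fluorescent compounds; inactive = inhibition at or below 30%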); conditions: bead-bound GRK2, FAM-aptamer displacement, at 10 µM, stronger effect = higher value
[10] = biological target: Beta-2 adrenergic receptor (Homo sapiens) (UniProt P07550); experiment: agonist-induced loss of surface beta2AR – cell-based, FAP fluorogen, flow cytometry, validation set, pilot screen (AID 504459;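 active = percent response above 42, roughly 3 SD of non-fluorescent test compounds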;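 also: agonist-driven loss of surface beta2AR via internalization measured by FAP dye flow cytometry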); conditions: Am2.2-beta2AR cells, at 10 µM, stronger effect = higher value
[11] = cytosolic pH regulators acting via V-ATPase – S. cerevisiae, pHLuorin, HTS validation (AID 504600; in the data active = response above about 15%;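 also: plate controls were DMSO for no effect and reference compound for full effect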); conditions: V-ATPase proton transport, at 10 µM, stronger effect = higher value
[12] = system: anti-desmoglein-3 scFv antibody binding to human DSG3; experiment: blockers of pathogenic pemphigus antibody–desmoglein-3 binding – biochemical, validation compound set, bead-based, flow cytometry, pilot screen (AID 588368;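 active = binding below the plate cutoff, the plate median minus 3 SD, with a reading above zero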;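 also: signal is the median channel fluorescence of bead-bound GFP antibody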); conditions: Protein G beads, DSG3-Fc, scFv-GFP binding, at 10 µM, stronger effect = lower value
[13] = Nile Red efflux blockade in pump-expressing yeast – validation compound set, multiplex, phenotypic, pilot screen (AID 588506;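 active = efflux inhibition above 0.42, the validation set average plus 4 SD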;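 also: Nile Red retained in cells so higher fluorescence means more efflux inhibition; 0 = negative control wells and 1 = enniatin B 25 µM full block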); conditions: S. cerevisiae pump-expressing triplex, Nile Red efflux flow cytometry; at 10 µM; stronger effect = higher value; the pumps come from Candida albicans
[14] = biological target: ATP-binding cassette sub-family B member 6 (Homo sapiens) (UniProt Q9NP58); experiment: blockers of ABCB6-driven porphyrin uptake – K562-ABCB6 cells, flow cytometry, validation set, pilot screen (AID 588550;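 active = inhibition above the screen-wide mean plus 3 SD, about 51%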;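 also: 0% = DMSO wells and 100% = benzethonium chloride 70 µM positive control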); conditions: K562-ABCB6 porphyrin accumulation, 1 h, at 10 µM, stronger effect = higher value
[15] = AML differentiation inducers, ER-HoxA9 marrow cells – cell-based, GFP/MAC1 double positive, flow cytometry, validation set, primary screen (AID 588685;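 active = differentiation response of at least 50%, scaled between solvent and reference control, from cells with both markers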;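 also: compound exposure lasts four days before antibody staining and flow analysis; 0% = DMSO wells and 100% = 5 µM fulvestrant positive control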); conditions: stronger effect = higher value, normalized: vehicle 0, fulvestrant 100
[16] = biological target: AP-2 complex subunit beta (Homo sapiens) (UniProt P63010); experiment: beta-arrestin/AP2 interaction blockers – biochemical, validation set, GST-AP2 beads, flow cytometry, pilot screen (AID 504541;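 active = inhibition above 54%, about 3 SD of non-fluorescent compounds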;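 also: AP2 carries R879A mutation and is captured from E. coli lysate; bead-bound FITC arrestin peptide fluorescence measuring arrestin peptide binding to AP2; 0% = DMSO wells and 100% = excess unlabeled arrestin peptide control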); conditions: FITC arrestin peptide, at 10 µM, stronger effect = higher value, AP2 beta2 appendage fragment, R879A mutant
AP-2 complex subunit beta (Homo sapiens), sequence (P63010 whole entry, looked up, the tested form may be a part, one chain of several): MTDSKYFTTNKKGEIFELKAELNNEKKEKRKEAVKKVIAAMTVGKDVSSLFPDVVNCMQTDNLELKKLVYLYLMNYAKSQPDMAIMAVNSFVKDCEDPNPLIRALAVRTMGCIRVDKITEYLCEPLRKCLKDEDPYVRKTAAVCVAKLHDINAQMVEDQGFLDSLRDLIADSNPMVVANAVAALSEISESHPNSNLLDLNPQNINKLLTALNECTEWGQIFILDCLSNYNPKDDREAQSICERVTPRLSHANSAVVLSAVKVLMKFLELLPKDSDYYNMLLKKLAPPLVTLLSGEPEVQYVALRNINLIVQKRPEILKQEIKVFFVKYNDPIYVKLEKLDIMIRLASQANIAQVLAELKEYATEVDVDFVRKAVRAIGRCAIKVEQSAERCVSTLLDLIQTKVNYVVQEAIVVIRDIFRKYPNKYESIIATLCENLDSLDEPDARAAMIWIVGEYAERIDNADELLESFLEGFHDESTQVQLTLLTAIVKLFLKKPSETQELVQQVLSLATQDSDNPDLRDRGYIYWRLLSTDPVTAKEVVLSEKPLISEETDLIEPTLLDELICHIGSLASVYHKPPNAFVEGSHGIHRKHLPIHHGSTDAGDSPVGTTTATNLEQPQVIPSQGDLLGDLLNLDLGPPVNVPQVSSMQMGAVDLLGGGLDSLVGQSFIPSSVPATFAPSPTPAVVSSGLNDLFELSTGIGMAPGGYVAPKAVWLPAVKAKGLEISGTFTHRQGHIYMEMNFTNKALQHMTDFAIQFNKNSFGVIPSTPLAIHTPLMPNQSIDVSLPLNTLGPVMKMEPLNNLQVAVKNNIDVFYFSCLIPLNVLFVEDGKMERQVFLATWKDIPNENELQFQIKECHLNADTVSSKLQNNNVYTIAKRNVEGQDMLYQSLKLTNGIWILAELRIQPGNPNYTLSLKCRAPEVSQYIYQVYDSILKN

ATP-binding cassette sub-family B member 6 (Homo sapiens), sequence (Q9NP58 whole entry, looked up): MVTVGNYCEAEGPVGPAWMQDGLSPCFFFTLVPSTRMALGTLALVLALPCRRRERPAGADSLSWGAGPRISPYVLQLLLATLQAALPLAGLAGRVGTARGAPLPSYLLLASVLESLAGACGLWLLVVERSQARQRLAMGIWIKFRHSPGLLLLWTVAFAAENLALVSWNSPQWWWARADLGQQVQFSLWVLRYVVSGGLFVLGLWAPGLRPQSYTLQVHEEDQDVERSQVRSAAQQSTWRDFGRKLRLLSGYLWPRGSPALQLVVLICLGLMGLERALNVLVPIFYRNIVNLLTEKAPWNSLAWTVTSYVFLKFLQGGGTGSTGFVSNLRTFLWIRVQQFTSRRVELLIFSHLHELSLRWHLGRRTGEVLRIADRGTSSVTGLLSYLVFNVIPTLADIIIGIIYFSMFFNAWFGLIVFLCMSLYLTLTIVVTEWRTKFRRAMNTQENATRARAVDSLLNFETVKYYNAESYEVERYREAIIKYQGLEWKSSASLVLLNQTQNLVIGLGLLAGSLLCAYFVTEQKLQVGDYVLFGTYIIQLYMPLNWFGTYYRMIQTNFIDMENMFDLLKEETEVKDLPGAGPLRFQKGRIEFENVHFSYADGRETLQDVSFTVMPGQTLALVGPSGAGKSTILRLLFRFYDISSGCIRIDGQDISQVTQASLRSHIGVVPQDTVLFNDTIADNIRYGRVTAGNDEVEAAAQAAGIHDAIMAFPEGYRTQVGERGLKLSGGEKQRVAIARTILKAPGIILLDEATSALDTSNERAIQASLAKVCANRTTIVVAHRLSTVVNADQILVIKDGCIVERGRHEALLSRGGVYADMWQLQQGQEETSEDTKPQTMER
Beta-2 adrenergic receptor (Homo sapiens), sequence (P07550 whole entry, looked up): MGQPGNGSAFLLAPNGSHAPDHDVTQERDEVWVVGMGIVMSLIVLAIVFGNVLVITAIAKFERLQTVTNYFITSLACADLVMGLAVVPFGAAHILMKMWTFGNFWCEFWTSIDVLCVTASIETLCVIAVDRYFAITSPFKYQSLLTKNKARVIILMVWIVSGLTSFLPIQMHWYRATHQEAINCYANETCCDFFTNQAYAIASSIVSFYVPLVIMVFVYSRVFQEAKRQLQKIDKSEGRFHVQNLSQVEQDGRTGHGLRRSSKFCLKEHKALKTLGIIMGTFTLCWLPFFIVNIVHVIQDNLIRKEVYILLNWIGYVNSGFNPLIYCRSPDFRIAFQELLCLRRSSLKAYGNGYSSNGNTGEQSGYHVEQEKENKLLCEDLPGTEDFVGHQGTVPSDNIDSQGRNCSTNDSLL
Integrin beta-1 (Homo sapiens) + Integrin alpha-4 (Homo sapiens), sequence (P05556 whole entry, looked up): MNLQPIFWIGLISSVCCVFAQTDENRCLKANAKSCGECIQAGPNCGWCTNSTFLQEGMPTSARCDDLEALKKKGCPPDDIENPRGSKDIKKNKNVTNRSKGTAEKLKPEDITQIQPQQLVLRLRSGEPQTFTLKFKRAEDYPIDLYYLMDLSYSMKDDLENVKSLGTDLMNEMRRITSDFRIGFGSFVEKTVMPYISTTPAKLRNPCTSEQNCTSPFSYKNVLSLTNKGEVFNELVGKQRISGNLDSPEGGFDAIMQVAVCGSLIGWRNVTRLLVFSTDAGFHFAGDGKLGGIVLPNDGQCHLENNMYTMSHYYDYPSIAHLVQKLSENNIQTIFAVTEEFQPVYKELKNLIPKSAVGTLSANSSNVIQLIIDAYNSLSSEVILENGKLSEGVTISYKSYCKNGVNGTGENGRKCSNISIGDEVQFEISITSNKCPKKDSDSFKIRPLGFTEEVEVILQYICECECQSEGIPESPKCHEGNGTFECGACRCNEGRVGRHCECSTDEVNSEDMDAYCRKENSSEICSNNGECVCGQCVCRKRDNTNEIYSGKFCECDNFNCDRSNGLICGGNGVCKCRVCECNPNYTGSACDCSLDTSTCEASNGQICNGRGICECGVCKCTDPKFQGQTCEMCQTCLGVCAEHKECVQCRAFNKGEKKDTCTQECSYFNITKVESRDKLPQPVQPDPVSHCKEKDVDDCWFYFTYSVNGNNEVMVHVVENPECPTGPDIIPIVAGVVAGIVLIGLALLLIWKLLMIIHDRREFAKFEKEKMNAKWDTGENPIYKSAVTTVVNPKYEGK
Integrin beta-1 (Homo sapiens) + Integrin alpha-4 (Homo sapiens), sequence (P13612 whole entry, looked up): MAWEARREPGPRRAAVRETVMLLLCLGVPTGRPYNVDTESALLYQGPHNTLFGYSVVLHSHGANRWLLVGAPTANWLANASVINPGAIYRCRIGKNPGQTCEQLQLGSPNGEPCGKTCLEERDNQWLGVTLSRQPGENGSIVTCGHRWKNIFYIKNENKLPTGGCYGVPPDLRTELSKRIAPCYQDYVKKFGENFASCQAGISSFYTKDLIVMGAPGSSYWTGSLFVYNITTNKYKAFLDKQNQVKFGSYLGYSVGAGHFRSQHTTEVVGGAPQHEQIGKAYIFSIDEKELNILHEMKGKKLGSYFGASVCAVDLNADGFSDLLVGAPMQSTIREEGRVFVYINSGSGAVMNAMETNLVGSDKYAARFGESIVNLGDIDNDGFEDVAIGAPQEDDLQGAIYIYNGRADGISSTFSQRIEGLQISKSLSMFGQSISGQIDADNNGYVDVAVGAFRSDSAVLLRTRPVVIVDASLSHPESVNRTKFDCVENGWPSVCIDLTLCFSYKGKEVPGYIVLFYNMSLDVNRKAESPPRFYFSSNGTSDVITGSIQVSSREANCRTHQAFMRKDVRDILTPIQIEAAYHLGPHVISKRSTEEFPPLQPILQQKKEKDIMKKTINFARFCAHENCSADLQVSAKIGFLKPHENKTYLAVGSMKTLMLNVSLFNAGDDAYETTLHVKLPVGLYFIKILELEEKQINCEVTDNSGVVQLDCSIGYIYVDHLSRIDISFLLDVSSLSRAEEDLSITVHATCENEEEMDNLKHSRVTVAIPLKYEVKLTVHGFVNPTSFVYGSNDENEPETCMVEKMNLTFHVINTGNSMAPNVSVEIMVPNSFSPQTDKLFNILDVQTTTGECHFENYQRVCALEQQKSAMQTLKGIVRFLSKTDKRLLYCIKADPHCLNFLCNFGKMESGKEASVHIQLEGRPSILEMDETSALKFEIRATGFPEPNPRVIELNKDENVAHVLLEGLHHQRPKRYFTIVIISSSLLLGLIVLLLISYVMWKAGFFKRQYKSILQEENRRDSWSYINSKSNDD
Beta-adrenergic receptor kinase 1 (Homo sapiens), sequence (P25098 whole entry, looked up): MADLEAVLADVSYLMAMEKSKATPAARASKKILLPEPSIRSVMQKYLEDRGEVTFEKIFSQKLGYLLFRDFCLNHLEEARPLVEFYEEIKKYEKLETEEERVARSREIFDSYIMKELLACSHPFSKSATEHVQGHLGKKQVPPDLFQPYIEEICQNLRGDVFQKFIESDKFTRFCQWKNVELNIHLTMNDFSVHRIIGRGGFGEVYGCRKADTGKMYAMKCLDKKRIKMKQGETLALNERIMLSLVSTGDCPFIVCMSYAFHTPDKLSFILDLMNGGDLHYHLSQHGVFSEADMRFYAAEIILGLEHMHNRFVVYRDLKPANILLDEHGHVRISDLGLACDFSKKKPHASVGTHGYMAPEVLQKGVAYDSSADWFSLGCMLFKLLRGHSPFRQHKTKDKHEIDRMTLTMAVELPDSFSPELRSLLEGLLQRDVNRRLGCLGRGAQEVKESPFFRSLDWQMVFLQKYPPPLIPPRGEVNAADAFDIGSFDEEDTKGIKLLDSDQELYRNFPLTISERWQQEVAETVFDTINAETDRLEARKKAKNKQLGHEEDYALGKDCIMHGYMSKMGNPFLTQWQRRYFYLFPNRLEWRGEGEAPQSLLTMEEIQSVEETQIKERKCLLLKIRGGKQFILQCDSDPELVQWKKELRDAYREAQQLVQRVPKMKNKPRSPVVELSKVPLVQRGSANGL

COc1ccc2c(c1)[nH]c1c(=O)n(Cc3ccccn3)cnc12
percent of DMSO control GFP [1]: 97.7% (inactive)
GFP response vs DMSO [2]: 97.7% (inactive)
percent response of DMSO control [3]: 101% (inactive)
GFP response vs DMSO [4]: 106% (inactive)
GFP response, % of DMSO [5]: 96.1% (inactive)
double positive events [6]: 64%
vesicle binding response [6]: 1600% (inactive)
inhibition [7]: -1.74% (inactive)
superoxide response (% of plate) [8]: 109% (inactive)
aptamer binding inhibition [9]: -4% (inactive)
response [10]: 2.42% (inactive)
response [11]: -2.14% (inactive)
binding (% of control) [12]: 98% (inactive)
efflux inhibition (fraction of control) [13]: -0.5 (inactive)
inhibition [14]: 3% (inactive)
differentiation response [15]: 10.3% (inactive)

OCCN1CCN(CCCN2c3ccccc3Sc3ccc(Cl)cc32)CC1
percent of DMSO control GFP [1]: 104% (inactive)
GFP response vs DMSO [2]: 104% (inactive)
percent response of DMSO control [3]: 100% (inactive)
GFP response vs DMSO [4]: 112% (inactive)
GFP response, % of DMSO [5]: 121% (inactive)
double positive events [6]: 64.3%
vesicle binding response [6]: 268% (inactive)
inhibition [7]: 68.7% (active)
superoxide response (% of plate) [8]: 111% (inactive)
aptamer binding inhibition [9]: -10% (inactive)
inhibition [16]: 29.9% (inactive)
response [11]: 5.46% (inactive)
binding (% of control) [12]: 115% (inactive)
efflux inhibition (fraction of control) [13]: 0.71 (active)
inhibition [14]: -3% (inactive)
differentiation response [15]: -11.9% (inactive)

Nc1ccc(N)c(C(=O)O)c1
percent of DMSO control GFP [1]: 100% (inactive)
GFP response vs DMSO [2]: 99.9% (inactive)
percent response of DMSO control [3]: 110% (inactive)
GFP response vs DMSO [4]: 85.3% (inactive)
GFP response, % of DMSO [5]: 90.3% (inactive)
double positive events [6]: 50%
vesicle binding response [6]: 122% (inactive)
inhibition [7]: -3.04% (inactive)
superoxide response (% of plate) [8]: 79% (inactive)
aptamer binding inhibition [9]: 92% (active)
inhibition [16]: 92.2% (active)
response [11]: -0.99% (inactive)
binding (% of control) [12]: 2.29% (active)
efflux inhibition (fraction of control) [13]: -0.24 (inactive)
inhibition [14]: 8% (inactive)
differentiation response [15]: -5.05% (inactive)

Cn1cc(CN2CCCC(CO)(Cc3cccc(Cl)c3)C2)cn1 (stereo not given)
percent of DMSO control GFP [1]: 98% (inactive)
GFP response vs DMSO [2]: 102% (inactive)
percent response of DMSO control [3]: 98.2% (inactive)
GFP response vs DMSO [4]: 97.2% (inactive)
GFP response, % of DMSO [5]: 99.5% (inactive)
double positive events [6]: 59.5%
vesicle binding response [6]: 57.6% (inactive)
inhibition [7]: 9.71% (inactive)
superoxide response (% of plate) [8]: 92.7% (inactive)
aptamer binding inhibition [9]: 0% (inactive)
response [10]: 30.5% (inactive)
response [11]: -0.03% (inactive)
binding (% of control) [12]: 102% (inactive)
efflux inhibition (fraction of control) [13]: -0.66 (inactive)
inhibition [14]: 2% (inactive)
differentiation response [15]: -1.88% (inactive)

CCOC(=O)C1=C(N)Oc2c(oc(CO)cc2=O)C1c1ccc(F)c(F)c1 (stereo not given)
percent of DMSO control GFP [1]: 99.1% (inactive)
GFP response vs DMSO [2]: 101% (inactive)
percent response of DMSO control [3]: 99.8% (inactive)
GFP response vs DMSO [4]: 94.3% (inactive)
GFP response, % of DMSO [5]: 97.3% (inactive)
double positive events [6]: 56.7%
vesicle binding response [6]: 213% (inactive)
inhibition [7]: 9.09% (inactive)
superoxide response (% of plate) [8]: 98% (inactive)
aptamer binding inhibition [9]: 1% (inactive)
inhibition [16]: 42.8% (inactive)
response [11]: -11.2% (inactive)
binding (% of control) [12]: 104% (inactive)
efflux inhibition (fraction of control) [13]: 0.03 (inactive)
inhibition [14]: 2% (inactive)
differentiation response [15]: -18% (inactive)

N/C(=N\OS(=O)(=O)c1ccc2ccccc2c1)c1cccnc1
percent of DMSO control GFP [1]: 103% (inactive)
GFP response vs DMSO [2]: 104% (inactive)
percent response of DMSO control [3]: 95.9% (inactive)
GFP response vs DMSO [4]: 99.4% (inactive)
GFP response, % of DMSO [5]: 97.5% (inactive)
double positive events [6]: 61.4%
vesicle binding response [6]: 133% (inactive)
inhibition [7]: 2.56% (inactive)
superoxide response (% of plate) [8]: 96.2% (inactive)
aptamer binding inhibition [9]: 2% (inactive)
inhibition [16]: 45.4% (inactive)
response [11]: -4.42% (inactive)
binding (% of control) [12]: 108% (inactive)
efflux inhibition (fraction of control) [13]: 0.29 (inactive)
inhibition [14]: 6% (inactive)
differentiation response [15]: -13.1% (inactive)

CC(C)C[C@H](NC(=O)[C@@H]1Cc2ccccc2CN1C(=O)OC(C)(C)C)C(=O)NCC1CCC(C(=O)O)CC1 (stereo not given in full)
percent of DMSO control GFP [1]: 99.3% (inactive)
GFP response vs DMSO [2]: 95.9% (inactive)
percent response of DMSO control [3]: 105% (inactive)
GFP response vs DMSO [4]: 92.3% (inactive)
GFP response, % of DMSO [5]: 99.9% (inactive)
double positive events [6]: 59.9%
vesicle binding response [6]: 257% (inactive)
inhibition [7]: 1.62% (inactive)
superoxide response (% of plate) [8]: 93.6% (inactive)
aptamer binding inhibition [9]: 3% (inactive)
inhibition [16]: -3.49% (inactive)
response [11]: -10.3% (inactive)
binding (% of control) [12]: 101% (inactive)
efflux inhibition (fraction of control) [13]: -0.12 (inactive)
inhibition [14]: 7% (inactive)
differentiation response [15]: -27.6% (inactive)

CC(C)CN1CC(C(=O)O)CC1=O (stereo not given)
percent of DMSO control GFP [1]: 96.1% (inactive)
GFP response vs DMSO [2]: 101% (inactive)
percent response of DMSO control [3]: 96% (inactive)
GFP response vs DMSO [4]: 104% (inactive)
GFP response, % of DMSO [5]: 102% (inactive)
double positive events [6]: 56%
vesicle binding response [6]: 66.5% (inactive)
inhibition [7]: 1.12% (inactive)
superoxide response (% of plate) [8]: 102% (inactive)
aptamer binding inhibition [9]: 0% (inactive)
response [10]: -5.23% (inactive)
response [11]: -1.05% (inactive)
binding (% of control) [12]: 104% (inactive)
efflux inhibition (fraction of control) [13]: -0.57 (inactive)
inhibition [14]: 4% (inactive)
differentiation response [15]: 5.73% (inactive)

COc1ccc2c(c1)CC[C@@H]1[C@@H]2CC[C@]2(C)C(=O)CC[C@@H]12
percent of DMSO control GFP [1]: 102% (inactive)
GFP response vs DMSO [2]: 102% (inactive)
percent response of DMSO control [3]: 98.6% (inactive)
GFP response vs DMSO [4]: 133% (inactive)
GFP response, % of DMSO [5]: 104% (inactive)
double positive events [6]: 58.2%
vesicle binding response [6]: 122% (inactive)
inhibition [7]: -7.79% (inactive)
superoxide response (% of plate) [8]: 98.6% (inactive)
aptamer binding inhibition [9]: -1% (inactive)
response [10]: -15.3% (inactive)
inhibition [16]: -2.71% (inactive)
response [11]: 109% (active)
binding (% of control) [12]: 102% (inactive)
inhibition [14]: 3% (inactive)
differentiation response [15]: -0.18% (inactive)

COc1ccc(C(=O)/C=C/c2ccc(OC(=O)c3cc(OC)c(OC)c(OC)c3)cc2)cc1
percent of DMSO control GFP [1]: 100% (inactive)
GFP response vs DMSO [2]: 102% (inactive)
percent response of DMSO control [3]: 87.3% (inactive)
GFP response vs DMSO [4]: 114% (inactive)
GFP response, % of DMSO [5]: 105% (inactive)
double positive events [6]: 60.7%
vesicle binding response [6]: 179% (inactive)
inhibition [7]: -7.93% (inactive)
superoxide response (% of plate) [8]: 96.7% (inactive)
aptamer binding inhibition [9]: -2% (inactive)
response [10]: -6.42% (inactive)
response [11]: -3.29% (inactive)
binding (% of control) [12]: 97.4% (inactive)
efflux inhibition (fraction of control) [13]: 0.42 (inactive)
inhibition [14]: 0% (inactive)
differentiation response [15]: 20.6% (inactive)
